Results taken from PubChem BioAssay.
Activity calls are given as the source filed them. Unless noted, the rule behind the calls is not given here.

Tests used:
[1] = resazurin metabolic signal in HepG2 cells – cell-based, resazurin fluorescence, 24 h, PK04 Diversity Set, profiling panel (AID 1172); details: HepG2 viability, higher = more signal; note: test concentration not given here
[2] = budding yeast growth changes without added modifier – OD600, strain BY4716, 24 h, basal condition, primary screen (AID 1173); details: S. cerevisiae BY4716 growth, OD600, 24 h; higher = more signal, called active from +8 up or from −8 down
[3] = viability profiling in MM1S myeloma cells – cell-based, resazurin fluorescence, basal, 24 h, PK04 Diversity Set, profiling panel (AID 1174); details: higher = more signal, called active from +8 up or from −8 down;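 note: MM1S multiple myeloma cell line; test concentration not given here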
[4] = target: Dihydroorotate dehydrogenase (quinone), mitochondrial (Plasmodium falciparum (isolate 3D7)) (UniProt Q08210); experiment: inhibition of P. falciparum DHODH – biochemical, C-terminal His tag, absorbance 600 nm, primary screen (AID 1175); details: PfDHODH enzyme, DCIP absorbance 600 nm; higher = more signal, called active from +8 up or from −8 down;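 note: recombinant parasite enzyme with a five histidine tag at its C terminus; test concentration not given here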
Sequence of Dihydroorotate dehydrogenase (quinone), mitochondrial (Plasmodium falciparum (isolate 3D7)) (Q08210 whole entry, looked up): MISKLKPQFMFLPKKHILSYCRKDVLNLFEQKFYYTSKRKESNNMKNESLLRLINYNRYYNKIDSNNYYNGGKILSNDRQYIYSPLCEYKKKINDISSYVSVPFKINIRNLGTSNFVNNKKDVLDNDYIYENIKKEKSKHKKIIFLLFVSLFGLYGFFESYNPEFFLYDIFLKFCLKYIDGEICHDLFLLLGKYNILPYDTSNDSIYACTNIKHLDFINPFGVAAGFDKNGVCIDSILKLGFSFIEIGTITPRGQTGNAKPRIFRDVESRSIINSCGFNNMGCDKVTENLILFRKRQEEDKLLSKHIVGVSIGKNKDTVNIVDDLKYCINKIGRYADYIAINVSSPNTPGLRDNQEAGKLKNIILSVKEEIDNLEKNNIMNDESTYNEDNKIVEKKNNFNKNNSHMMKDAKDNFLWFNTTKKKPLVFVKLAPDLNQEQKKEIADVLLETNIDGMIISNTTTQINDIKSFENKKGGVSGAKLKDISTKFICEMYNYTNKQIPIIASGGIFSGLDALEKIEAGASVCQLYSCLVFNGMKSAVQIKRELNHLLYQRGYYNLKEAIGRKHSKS

[5] = inhibition of PAO1 biofilm formation – strain PAO1, LB-PBS medium, absorbance 600 nm, primary screen (AID 1176); note: test concentration not given here; details: P. aeruginosa PAO1 growth/biofilm, A600, 12 h; higher = more signal
[6] = growth modulation of vineyard yeast isolate – strain RM11-1a, OD600, basal, 24 h, primary screen (AID 1177);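 note: cultures grown under basal conditions with no added stressor; test concentration not given here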; details: S. cerevisiae RM11-1a growth, OD600, 24 h; higher = more signal, called active from +8 up or from −8 down
[7] = growth of efflux-deficient E. coli DRC39 – strain DRC39, OD650, 24 h, E. coli filamentation inducers, primary screen (AID 1178);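 note: growth measured as culture turbidity by optical density at 650 nm; test concentration not given here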; details: E. coli DRC39 acrAB, higher = more signal, called active from +8 up or from −8 down
[8] = growth of efflux-deficient E. coli DRC39 – strain DRC39, OD650, 48 h, E. coli filamentation inducers, primary screen (AID 1179);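 note: screen aims at cell division blockers that make cells filament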; details: E. coli DRC39 delta-acrAB growth, higher = more signal, called active from +8 up or from −8 down
[9] = viability profiling in RPMI8226 myeloma cells – cell-based, resazurin fluorescence, basal, 24 h, PK04 Diversity Set, profiling panel (AID 1180); details: higher = more signal;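 note: RPMI8826 multiple myeloma cell line at 5000 cells per well; test concentration not given here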
[10] = target: E3 ubiquitin-protein ligase XIAP (Homo sapiens) (UniProt P98170); experiment: small molecules binding XIAP protein – biophysical, small-molecule microarray, fluorescence 635 nm, primary screen (AID 1181); details: higher = more signal;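 note: score merges 667 nm emission and signal to noise over triplicate slides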
Sequence of E3 ubiquitin-protein ligase XIAP (Homo sapiens) (P98170 whole entry, looked up): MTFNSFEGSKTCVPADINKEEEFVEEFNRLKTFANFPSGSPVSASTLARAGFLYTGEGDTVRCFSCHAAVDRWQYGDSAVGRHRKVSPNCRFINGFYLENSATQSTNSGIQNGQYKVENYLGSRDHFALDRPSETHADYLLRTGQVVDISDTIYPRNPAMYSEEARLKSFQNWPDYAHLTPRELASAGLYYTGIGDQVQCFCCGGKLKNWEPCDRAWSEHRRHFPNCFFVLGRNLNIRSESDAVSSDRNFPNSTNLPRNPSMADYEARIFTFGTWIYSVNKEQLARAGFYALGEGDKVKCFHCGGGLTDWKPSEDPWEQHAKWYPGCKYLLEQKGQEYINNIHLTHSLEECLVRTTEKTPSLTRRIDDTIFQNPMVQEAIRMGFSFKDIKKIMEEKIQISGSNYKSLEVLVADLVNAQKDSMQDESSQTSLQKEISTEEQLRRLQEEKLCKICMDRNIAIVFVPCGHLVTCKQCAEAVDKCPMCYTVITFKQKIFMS

Compound	z-score [1]	z-score [2]	z-score [3]	composite z-score [4]	z-score [5]	z-score [6]	z-score [7]	z-score [8]	z-score [9]	composite z-score [10]
O=C1OCCC/C=C\[C@H]2OC34C=CCN(c5ccc6ccccc6c5)C(=O)[C@H]3N(CCCCCCO)C(=O)[C@@H]4C12 (stereo not given in full)	-0.156	-1.28 (inactive)	0.241 (inactive)	-1.97 (inactive)	0.481 (inactive)	-1.49 (inactive)	0.374 (inactive)	1.01 (inactive)	0.152	0.115
COC(=O)c1c(CC[C@@H](CO)NC(=O)N[C@@H](C)Cn2cc(C3(O)CCCCC3)nn2)oc(C(C)=O)c1C(=O)OC	-1.26	-2.52 (inactive)	-0.131 (inactive)	-2.71 (inactive)	0.0793 (inactive)	-0.314 (inactive)	0.104 (inactive)	-0.305 (inactive)	-0.8	-0.039
COCCOC(=O)N1C(=O)[C@@]2(c3cc(C#CCNC(N)=O)ccc31)[C@H](C(=O)NC[C@H](O)c1ccccc1)[C@H]1C(=O)O[C@H](c3ccccc3)[C@H](c3ccccc3)N1[C@@H]2c1ccccc1OCCO	-0.577	1.39 (inactive)	0.796 (inactive)	0.272 (inactive)	2.62 (inactive)	1.97 (inactive)	1.01 (inactive)	1.1 (inactive)	0.952	0.108
O=C1OCCC/C=C\[C@H]2OC34C=CCN(Cn5nnc6ccccc65)C(=O)[C@H]3N(CCCCCCO)C(=O)[C@@H]4C12 (stereo not given in full)	1.14	-1.45 (inactive)	0.651 (inactive)	-0.332 (inactive)	1.07 (inactive)	-1.16 (inactive)	1.09 (inactive)	1.18 (inactive)	0.598	-0.203
C=CC[C@@]1(C(N)=O)N=C(c2ccc(OCCCO)cc2)O[C@@H]1c1ccccc1CN=[N+]=[N-]	0.165	-0.935 (inactive)	0.348 (inactive)	-0.0357 (inactive)	0.426 (inactive)	-0.742 (inactive)	0.793 (inactive)	-0.597 (inactive)	0.093	-0.201
CN(C)CCCNC(=O)[C@@]1(C)c2ccccc2C(=O)N(Cc2cc(F)cc(C(F)(F)F)c2)[C@H]1c1ccc(CO)cc1	0.101	-0.84 (inactive)	0.079 (inactive)	-0.478 (inactive)	0.264 (inactive)	-1.11 (inactive)	0.706 (inactive)	-0.175 (inactive)	-0.406	-0.0079
[N-]=[N+]=Nc1ccccc1C[C@]1(C(=O)NCC(O)CO)N=C(c2ccc(OCCCO)cc2)O[C@H]1c1ccccc1N=[N+]=[N-] (stereo not given in full)	-1.01	-1.14 (inactive)	-2.08 (inactive)	0.139 (inactive)	-0.428 (inactive)	1.52 (inactive)	-0.0211 (inactive)	0.622 (inactive)	-1.99	0.0968
CN(C)C(=O)[C@]1(Cc2ccccc2N=[N+]=[N-])N=C(c2ccc(OCCCO)cc2)O[C@@H]1c1ccccc1	0.0707	-1.87 (inactive)	-0.597 (inactive)	0.209 (inactive)	-1.49 (inactive)	0.504 (inactive)	0.651 (inactive)	1.15 (inactive)	0.0542	-0.141
O=C1c2ccccc2[C@](Cc2ccccc2I)(C(=O)NC2CC2)[C@H](c2ccc(CO)cc2)N1C1CCCCC1	-0.13	0.404 (inactive)	0.516 (inactive)	1.06 (inactive)	0.304 (inactive)	2.64 (inactive)	-0.0781 (inactive)	-0.585 (inactive)	0.549	-0.0426
C=CC[C@@]1(C(=O)NCc2ccccc2)N=C(c2ccc(OCCCO)cc2)O[C@@H]1c1ccccc1N=[N+]=[N-]	-0.453	0.669 (inactive)	-2.2 (inactive)	1.92 (inactive)	1.16 (inactive)	2.07 (inactive)	0.335 (inactive)	-0.899 (inactive)	-0.829	0.0736
CCCC#C[Si](O[C@H](CC)c1cn([C@H](CO)Cc2ccccc2)nn1)(C(C)C)C(C)C	0.442	-12.8 (active)	0.11 (inactive)	0.225 (inactive)	0.0885 (inactive)	0.852 (inactive)	-0.281 (inactive)	-0.154 (inactive)	0.114	-0.121
